# This is a sample that favours compounds with a hit; in the whole collection about 3.4% have one here.
# TEAD-YAP inh – TEAD-YAP interaction inhibition, primary screen, TEAD-YAP interaction inhibitor project, luminescence, HEK-TIYL cells. TEAD-Gal4/YAP UAS-luciferase luminescence. inhibition, % at 9.12 µM. 640,000 compounds, 1.4% hits. AID 1259422, 2018; in the data active = inhibition above about 32%;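 also: 0% = median of test compound wells and 100% = reference inhibitor wells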
# FBW7 activator – FBW7 E3 ligase activators, primary screen, biochemical, AlphaScreen, human | 650,000 compounds, 0.13% hits | normalized activity (activation), % at 26.1 µM | AlphaScreen FBW7–phospho-cyclin E peptide binding, activator screen | AID 1259310, 2017 | F-box/WD repeat-containing protein 7 (Homo sapiens), Q969H0; in the data active = normalized activity above about 1.9%;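 also: purified mutant Fbw7 with reduced substrate affinity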
# GPR151 activ – activators of human GPR151, primary screen, cell-based, PathHunter beta-arrestin, luminescence | PathHunter beta-arrestin GPR151 cells | activation, % at 11.2 µM | 650,000 compounds, 1% hits | G-protein coupled receptor 151 (Homo sapiens), Q8TDV0 | AID 1508602, 2020; in the data active = activation above about 4.9%;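 also: 0% = median of compound wells and 100% = cells with positive control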
# Target sequence (Q8TDV0 whole entry, looked up): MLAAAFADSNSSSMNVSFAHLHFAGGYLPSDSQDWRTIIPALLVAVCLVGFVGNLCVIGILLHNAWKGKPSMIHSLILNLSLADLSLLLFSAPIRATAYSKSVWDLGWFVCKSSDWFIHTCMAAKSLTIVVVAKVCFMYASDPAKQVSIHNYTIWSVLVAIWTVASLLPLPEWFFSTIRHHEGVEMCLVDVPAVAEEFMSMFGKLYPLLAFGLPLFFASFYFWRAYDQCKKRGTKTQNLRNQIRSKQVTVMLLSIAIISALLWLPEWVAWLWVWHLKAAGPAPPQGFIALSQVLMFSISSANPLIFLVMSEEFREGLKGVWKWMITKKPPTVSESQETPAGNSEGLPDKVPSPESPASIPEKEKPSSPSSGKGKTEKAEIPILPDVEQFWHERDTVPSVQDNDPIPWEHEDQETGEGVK
# MITF primary – MITF inhibitors, primary screen, biochemical, AlphaScreen, human. Microphthalmia-associated transcription factor (Homo sapiens), O75030. AlphaScreen MITF homodimerization, bead proximity signal. inhibition, % at 2.6 µM. 650,000 compounds, 0.91% hits; in the data active = inhibition above about 50%;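 also: 0% = vehicle wells with protein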
# * hit, by the source's call; ! = not active in a repeat.
SMILES,TEAD-YAP inh,FBW7 activator,GPR151 activ,MITF primary
CCN(CC)C1=NC(=[N+](CC)CC)c2ccccc21,74.0*,1.0,0.1,22.3
CC1CCC(C(C)C)C(OC(=O)Cn2c(COc3ccccc3)[n+](C)c3ccccc32)C1 (stereo not drawn),37.0*,0.0,1.5,-10.8
CC(C)(NC(=O)C(Cl)(Cl)Cl)c1ccncc1,1.1,0.0,-0.2,1.3
Cc1ccc(-n2c(/C=C/c3ccccc3)nc3ccccc3c2=O)c([N+](=O)[O-])c1,22.4,0.0,1.3,9.3
CN(C)C(=C(Cl)Cl)/C(=C1/NCCN1Cc1ccc(Cl)nc1)[N+](=O)[O-],2.8,0.0,1.5,7.2
CC(=O)NNC1=NC(c2ccccc2)=NP(N(C)C)(N(C)C)=N1,-3.6,-0.1,0.0,8.9
O=C1CN=C(c2ccccc2)c2oc3ccc(Br)cc3c2N1,0.5,-0.1,1.6,-1.4
N#Cc1ccc(NC(=O)CN2C(=O)NC3(CCCCC3)C2=O)cc1Cl,6.6,0.0,-0.4,10.0
Cc1cncc2cccc(N3CCNCC3)c12,37.6*,0.1,-0.6,14.0
COc1ccccc1N(C)C1=NC(=[N+](C)c2ccccc2OC)c2ccccc21,-4.5,-0.1,1.5,-6.8
CCN1CCN(Cc2cc(OC)c(O)c(OC)c2)CC1,-5.0,0.4,0.3,12.0
Cc1ccc(-n2c(/C=C/c3ccc([N+](=O)[O-])o3)nc3ccccc3c2=O)cc1,-8.8,-0.1,1.7,15.8
COc1cccc(-c2nn(Cc3ccccc3)cc2C=O)c1,-49.5,0.1,0.0,8.6
C=CCN1C(=O)/C(=C\c2ccc(C)o2)C(=O)NC1=S,-6.4,0.0,-1.4,4.4
COc1cc(OC)c(/C=C/[N+](=O)[O-])c([N+](=O)[O-])c1,-4.0,0.0,1.0,24.1
CN1CCN(Cc2nc3ccc([N+](=O)[O-])cc3c(=O)n2-c2ccccc2F)CC1,-1.6,0.6,0.7,1.4
Cn1ncnc2c(=O)n(C)c(=O)nc1-2,98.9*,-0.3,-7.4,10.3
COc1cc(C)c(/C=C/[N+](=O)[O-])cc1C(C)C,36.6*,0.0,-0.2,-8.9
CCOc1ccc(-c2nc(CSCC(=O)N3CCC4(CC3)OCCO4)c(C)o2)cc1,53.0*,0.4,0.5,-1.6
CC(=O)O[C@@H]1C[C@@]2(C)[C@H](c3ccoc3)C[C@H]3O[C@]32[C@]2(C)C(=O)C(O)=C3C(C)(C)C(=O)C=C[C@]3(C)C12 (stereo partly drawn),71.7*,-0.1,2.6,9.1
C[C@H]1OC[C@@H](C[N+](C)(C)C)O1,1.8,-0.1,-0.7,2.7
O=C(c1noc2c1COc1ccccc1-2)N1CCC2(CC1)OCCO2,74.9*,0.9,-5.7,10.1
COc1cc2c(cc1O)CC1c3c(cc(O)c(OC)c3-2)CCN1C (stereo not drawn),33.5*!,0.5,2.2,18.8
O=[N+]([O-])/C=C/c1ccccc1OCc1ccc(F)cc1,-8.0,1.0,-1.5,13.4
Cn1c(=O)c2c(ncn2CC(=O)Nc2ccc(Cl)cc2C(=O)c2ccccc2)n(C)c1=O,-2.5,-0.2,2.6,7.9
SMILES,TEAD-YAP inh,FBW7 activator,GPR151 activ,MITF primary
Cc1ccc(-c2nc(CSCC(=O)N3CCC4(CC3)OCCO4)c(C)o2)cc1,49.9*,-0.3,-1.0,1.0
N#CC(C#N)=Cc1ccc(O)c(O)c1,7.8,-0.2,-1.4,74.1*!
O=C(Nc1cccc(C(F)(F)F)c1)c1cc(Cl)ccc1O,78.3*,0.4,-0.9,4.5
O=[N+]([O-])c1ccc(N2CCNCC2)nc1,-5.2,0.1,0.9,-5.5
CN1CC=C(c2noc(CCC(=O)Nc3ccc(F)cc3Cl)n2)CC1,-5.1,1.8,-1.1,30.9
COc1cc([C@@H]2c3cc4c(cc3[C@H](OC(C)=O)[C@H]3COC(=O)[C@@H]23)OCO4)cc(OC)c1OC,52.0*,0.8,3.0,-6.1
CN1CC=C(c2noc(CCC(=O)Nc3ccc(F)c(Cl)c3)n2)CC1,-0.8,2.1*,-1.4,38.6
C=C(C)[C@H]1Cc2c(ccc3c2O[C@@H]2COc4cc(OC)c(OC)cc4[C@@H]2C3=O)O1,70.4*,-0.2,-0.5,22.0
O=C1C=C2C(=CCOC2O)O1 (stereo not drawn),39.4*,0.3,-0.2,29.1
N#CC1=C2SCC(O)(c3ccco3)N2C(=O)CC1c1ccccc1F (stereo not drawn),41.1*,0.7,1.7,9.0
CCn1nc(-c2cccnc2)nc2c(=O)n(C)c(=O)nc1-2,76.4*,-0.2,-5.4,-7.2
CC(C#N)CN1CC2(C)CC1CC(C)(C)C2 (stereo not drawn),-1.1,0.1,-0.3,38.5
COc1ccc(C[C@H]2NC[C@H](O)[C@H]2OC(C)=O)cc1,103.5*,-0.1,3.6,-4.1
COC1=CC(=O)O[C@@H](CCc2ccc3c(c2)OCO3)C1,11.8,0.5,2.0,20.8
CCOc1ccc(N2C(=O)/C(=C/c3ccc(C)o3)C(=O)NC2=S)cc1,-0.7,-0.2,1.3,13.7
COCCOC(=O)C1=C(N)OC2=C(C(=O)CCC2)C12C(=O)Nc1ccccc12 (stereo not drawn),-7.2,0.1,-1.0,-13.1
CNC(=O)Oc1cc([N+](=O)[O-])cc2cccnc12,74.5*,-1.3,-0.6,96.0*
Cc1ccc(/C=C2\C(=O)NC(=S)N(c3cccc(F)c3)C2=O)o1,0.1,0.0,2.1,11.7
CC1CCN(Cc2ccc(NC(=O)CCc3nc(C4=CCN(C)CC4)no3)cc2)CC1,7.8,3.9*,1.7,49.9
C[C@H]1C(=O)O[C@@H]2CCN3CC=C(COC(=O)[C@](C)(O)[C@]1(C)O)[C@H]23,73.6*!,0.2,-3.5,12.2
CC1=CC(=O)NP(=O)(Oc2ccc3ccccc3c2)N1 (stereo not drawn),11.3,1.9*,-0.2,-0.8
CC(=O)OC1CCC23C(=O)OC45CCC(C6=CC(=O)OC6)C4(C)CCC2C5CCC3(O)C1 (stereo not drawn),101.5*,0.0,2.2,-6.3
COc1ccc(C=C2C(=O)NC(=S)NC2=O)cc1OCc1ccccc1Cl,-2.8,0.0,-1.3,11.4
CCn1nc(/C=C\c2ccccc2)nc2c(=O)n(C)c(=O)nc1-2,40.3*,-0.3,-5.9,4.0
COc1ccc(CC2C(=O)N(C)C(=O)N(C)C2=O)cc1,2.6,0.0,-0.3,1.2
SMILES,TEAD-YAP inh,FBW7 activator,GPR151 activ,MITF primary
CC1=[N+](C)c2c(ccc3ccccc23)C1(C)C,59.8*,-0.1,1.1,26.0
O=C(Nc1cccc(F)c1)N1CC2CC(C1)c1cccc(=O)n1C2 (stereo not drawn),1.2,0.7,-0.2,2.2
CN1Cc2c(ccc3c2OCO3)[C@@H]2[C@H]1c1cc3c(cc1C[C@@H]2O)OCO3,62.0*,0.1,-0.1,6.5
OC1(c2ccccc2F)CC2CCC(C1)N2Cc1nnnn1Cc1cccs1 (stereo not drawn),11.8,-0.1,-0.9,19.7
CCOc1ccc(C(Nc2ccc(Br)cc2)P2(=S)OCC(C)(C)CO2)cc1 (stereo not drawn),-29.8,-0.1,-0.1,5.1
CN1CCN(Cc2ccc([N+](=O)[O-])o2)CC1,-2.5,-0.2,-0.5,47.7
O=C(c1ccccc1)C(CN1CCCC1)c1ccccc1 (stereo not drawn),54.4*,-0.1,0.0,0.0
